Holding throughout (assay): NCI-60 one-dose screen, 48 h (100 = growth as untreated, 0 = no growth, -100 = all killed)
In one assay the test system is HCT-15 colon. The settings on record: 10 µM unless noted.
Another assay deals with HT29 colon. The settings on record: 10 µM unless noted.
For a further assay, the system named is SNB-19 CNS. As to conditions: 10 µM unless noted.
In a further assay the test system is U251 CNS. As to conditions: 10 µM unless noted.
In a further assay the test system is PC-3 prostate. The settings on record: 10 µM unless noted.
The next assay concerns SK-MEL-5 melanoma. As to conditions: 10 µM unless noted.
The subject of a further assay is UACC-62 melanoma. As to conditions: 10 µM unless noted.
A further assay deals with LOX IMVI melanoma. As to conditions: 10 µM unless noted.
The next assay relates to SK-MEL-28 melanoma. The settings on record: 10 µM unless noted.
The subject of the next assay is EKVX NSCLC. The settings on record: 10 µM.
The subject of a further assay is SN12C renal. As to conditions: 10 µM unless noted.
For the next assay, the system named is UO-31 renal. As to conditions: 10 µM unless noted.
The test system of a further assay is TK-10 renal. As to conditions: 10 µM unless noted.
The next assay has as its system ACHN renal. As to conditions: 10 µM unless noted.
The next assay concerns CAKI-1 renal. As to conditions: 10 µM unless noted.
Another assay deals with A498 renal. The settings on record: 10 µM unless noted.
In a further assay the test system is CCRF-CEM leukemia. As to conditions: 10 µM.
The test system of another assay is MOLT-4 leukemia. As to conditions: 10 µM unless noted.
Another assay concerns SNB-75 CNS. The settings on record: 10 µM unless noted.
The subject of a further assay is SK-MEL-2 melanoma. As to conditions: 10 µM unless noted.

This is part of a sample that, as a whole, favours compounds with a hit. Of some 83,000 tested, about 20% had one in any assay.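 Single-dose data. Exposure time 48 hours. Values below 10 considered active.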 A number with no mark means an inactive call. The source made the active and inactive calls.

Consider `COc1cc(-c2nn(-c3ccc(NC(=O)Nc4cc(C(F)(F)F)cc(C(F)(F)F)c4)cc3)cc2-c2ccncc2)ccc1Cl`, for which the growth was 6.27% (active) in the assay on HCT-15 colon; -30.2% (active) in the assay on HT29 colon; 26.7% in the assay with SNB-19 CNS; 7.85% (active) with U251 CNS; 10.6% in the assay with PC-3 prostate; -71% (active) in the assay with SK-MEL-5 melanoma. For the same molecule, the growth with UACC-62 melanoma is 3.75% (active); in the assay with LOX IMVI melanoma, -1.69% (active); in the assay with SK-MEL-28 melanoma it was 5.41% (active); with EKVX NSCLC, -1.64% (active); in the assay with SN12C renal, 17.3%; in the assay on UO-31 renal, -7.1% (active). Further, the growth in the assay on TK-10 renal was -32.5% (active); with ACHN renal, 4.08% (active); in the assay with CAKI-1 renal, -12.5% (active); with A498 renal, -1.9% (active); in the assay on CCRF-CEM leukemia, 16.6%; in the assay with MOLT-4 leukemia, 7.23% (active).
On to `Nc1nc(-c2cccc(Br)c2)cc(-c2cc3ccccc3oc2=O)n1`, for which the growth was 106% with HCT-15 colon; 117% with HT29 colon; 109% in the assay on SNB-19 CNS; 106% with U251 CNS; 122% with PC-3 prostate; 89.7% in the assay with SK-MEL-5 melanoma. For the same molecule, the growth in the assay on UACC-62 melanoma is 101%; in the assay on LOX IMVI melanoma it was 95.8%; in the assay with SK-MEL-28 melanoma it was 126%; with EKVX NSCLC, 93.9%; with SN12C renal it was 99.9%; with UO-31 renal, 64.2%. In addition, the growth with TK-10 renal was 74.8%; with ACHN renal, 98.2%; with CAKI-1 renal, 92%; in the assay with A498 renal, 123%; in the assay on CCRF-CEM leukemia, 77.1%; in the assay with MOLT-4 leukemia, 82.4%.
Take `C=CN(C)S(C)(=O)=O`: the growth in the assay on HT29 colon is 72.1%; in the assay with SNB-75 CNS, 32.6%; with SNB-19 CNS, 50.1%; in the assay on U251 CNS, 19.2%; with PC-3 prostate it was 16.9%; in the assay on SK-MEL-5 melanoma, 12.1%. Moreover, the growth in the assay on UACC-62 melanoma was 43%; in the assay with LOX IMVI melanoma, 29.7%; in the assay on SK-MEL-28 melanoma, 38.7%; in the assay with SK-MEL-2 melanoma, -8.09% (active); with SN12C renal, 42.5%; with UO-31 renal it was 18.2%. Further, the growth was 39.5% in the assay on ACHN renal; -7.94% (active) with CAKI-1 renal; 105% in the assay with A498 renal; 16.9% with CCRF-CEM leukemia; 30.1% with MOLT-4 leukemia.
Turning to `COc1ccc2cn3c4ccc(O)cc4[nH]c(=O)c3c2c1`, the growth in the assay with HCT-15 colon is 17.8%; with HT29 colon it was -89.2% (active); in the assay with SNB-19 CNS it was 19.7%; in the assay on U251 CNS, 5% (active); in the assay with UACC-62 melanoma, 34.9%; in the assay on LOX IMVI melanoma, 24.4%. In addition, the growth is 24.8% with SK-MEL-28 melanoma; 39% in the assay with EKVX NSCLC; 51.7% in the assay on SN12C renal; 23.6% with UO-31 renal; -2.48% (active) in the assay with TK-10 renal; 28.3% in the assay on ACHN renal. The growth was 16.9% in the assay on CAKI-1 renal, 24.5% with A498 renal, 29.2% with CCRF-CEM leukemia and 15.2% in the assay on MOLT-4 leukemia.
Regarding `CCN(CC)CCOC(=O)c1cccnc1`, the growth in the assay with HCT-15 colon is 98.7%; in the assay on HT29 colon it was 107%; with SNB-75 CNS, 79.6%; in the assay on U251 CNS, 97.7%; in the assay on PC-3 prostate, 99.7%; with SK-MEL-5 melanoma, 98%. The growth was 103% with UACC-62 melanoma; 90.9% in the assay with LOX IMVI melanoma; 98.4% in the assay on SK-MEL-28 melanoma; 91.1% in the assay with SK-MEL-2 melanoma; 96.2% in the assay on SN12C renal; 86.2% in the assay on UO-31 renal. Further, the figures for the growth in the assay with ACHN renal, in the assay with A498 renal and in the assay on MOLT-4 leukemia were 99.3%, 62.5% and 94.2%, respectively.
In the case of `COC(=O)c1cc(O)c2cc3c(cc2c1-c1cc(OC)c(OC)c(OC)c1)OCO3`, the growth with HCT-15 colon is 23.6%; with HT29 colon, -9.35% (active); in the assay with SNB-19 CNS it was 36.9%; with U251 CNS it was 42.3%; in the assay on SK-MEL-5 melanoma it was 3.09% (active); in the assay with UACC-62 melanoma, 44.2%. The growth in the assay with LOX IMVI melanoma was 29.7%; in the assay with SK-MEL-28 melanoma, 51.5%; with EKVX NSCLC, 55.8%; with SN12C renal, 34.1%; in the assay with UO-31 renal, 44.8%; in the assay with TK-10 renal, 43.2%. The growth in the assay with ACHN renal is 36.8%; with CAKI-1 renal, 30.2%; in the assay on A498 renal it was 45.6%; in the assay on CCRF-CEM leukemia, 8.87% (active); with MOLT-4 leukemia, 35.3%.
As for `Nc1nc2cc(O)ccc2n2cc3c(F)cccc3c12`, the growth was 35.6% in the assay with HCT-15 colon; 20.7% in the assay on HT29 colon; 35.9% in the assay on SNB-19 CNS; 32.8% with U251 CNS; 42.2% in the assay on PC-3 prostate; 14.2% in the assay with SK-MEL-5 melanoma. In addition, the growth in the assay with UACC-62 melanoma was 39%; in the assay on LOX IMVI melanoma, 34.9%; in the assay with SK-MEL-28 melanoma, 20%; with EKVX NSCLC it was 24.8%; in the assay with SN12C renal, 47%; in the assay on UO-31 renal, 2.79% (active). Besides, the growth in the assay with TK-10 renal was -12.5% (active); in the assay with ACHN renal, 18.9%; in the assay with CAKI-1 renal, -12.1% (active); in the assay on A498 renal, 41.5%; in the assay on CCRF-CEM leukemia it was 58.4%; in the assay with MOLT-4 leukemia, 3.96% (active).
Consider `CCCCCCNc1nc(N2CCOCC2)c2[nH]c(NCCCCCC)nc2n1`, for which the growth with HCT-15 colon is -74.6% (active); in the assay with SNB-75 CNS it was -95.1% (active); in the assay on SNB-19 CNS, -92.7% (active); with U251 CNS, -93.4% (active); in the assay on PC-3 prostate it was -21.2% (active); in the assay on SK-MEL-5 melanoma, -90.6% (active). Further, the growth with UACC-62 melanoma was -97.4% (active); in the assay on LOX IMVI melanoma, -100% (active); with SK-MEL-28 melanoma it was -94.4% (active); in the assay with EKVX NSCLC it was -51.5% (active); in the assay on SN12C renal, -94.9% (active); with UO-31 renal it was -81% (active). Besides, the growth in the assay on TK-10 renal was -97.2% (active); in the assay on ACHN renal, -92.7% (active); in the assay on CAKI-1 renal, -63.8% (active); with CCRF-CEM leukemia, -32.3% (active); in the assay on MOLT-4 leukemia, -53.6% (active).
On to `COC(=O)C(C(=O)OC)C(Br)C(Br)C(Br)c1ccccc1` (stereo unspecified), for which the growth in the assay on HCT-15 colon is 79.7%; in the assay on SNB-75 CNS, 87.4%; in the assay on SNB-19 CNS, 100%; in the assay on U251 CNS it was 94.8%; in the assay on PC-3 prostate, 101%; in the assay on SK-MEL-5 melanoma, 91.5%. Further, the growth is 80.9% in the assay with UACC-62 melanoma; -16% (active) in the assay on LOX IMVI melanoma; 106% in the assay on SK-MEL-28 melanoma; 97.9% in the assay on SN12C renal; 77.7% in the assay with UO-31 renal; 17.9% with ACHN renal. Further, the growth in the assay with A498 renal was 116%; with CCRF-CEM leukemia, -28.9% (active); in the assay with MOLT-4 leukemia it was 63.8%.
